The list is not random: actives were taken first. Their share in the collection is about 2.7%.
Mcl1-Bid inh – disrupts binding of human Mcl-1 to Bid peptide; TR-FRET Mcl-1/Bid-Dy647 peptide binding, 1536-well; inhibition, % at 21.7 µM; actives 0.97% (n = 220,000); AID 1021;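 active means compounds that cut the binding signal by more than half at the single screening dose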;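 further: His-tagged Mcl-1 with europium anti-His antibody binding Bid BH3 peptide; 0% = Mcl-1 plus peptide wells and 100% = peptide-only wells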
Pf gametocyte – P. falciparum stage V gametocyte viability inhibition; P. falciparum stage V gametocytes, ATP luminescence, 24 h; inhibition, % at 10.9 µM; actives 0.065% (n = 150,000);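 active means inhibition above the mean plus 3 SD of compounds within the control limits, set per campaign, cut at about 38% in these data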;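 further: 0% = DMSO wells and 100% = medium only without gametocytes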
Mcl1 Noxa PPI – disrupts binding of human Mcl-1 to Noxa peptide | Q07820 | TR-FRET Mcl-1/Noxa peptide binding, 2 h | inhibition, % at 21.7 µM | actives 1.5% (n = 220,000);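 active means compounds that cut the protein-peptide binding signal by more than 50% relative to plate controls in a single-dose test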;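 further: His-tagged Mcl-1 with rhodamine Noxa BH3 peptide and terbium anti-His antibody; 0% = Mcl-1 plus Noxa peptide wells and 100% = peptide-only wells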
14-3-3 Bad inh – disrupts binding of bovine 14-3-3 zeta to phospho-Bad peptide | P63103 | TR-FRET 14-3-3zeta/Dy647-pBad peptide displacement, 1 h | inhibition, % at 21.7 µM | actives 0.71% (n = 220,000) | AID 781;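 active means inhibition above about 70%, limit read from the data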;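 further: 0% = full 14-3-3 plus peptide FRET controls and 100% = background without 14-3-3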
Target sequence (P63103 whole entry, looked up): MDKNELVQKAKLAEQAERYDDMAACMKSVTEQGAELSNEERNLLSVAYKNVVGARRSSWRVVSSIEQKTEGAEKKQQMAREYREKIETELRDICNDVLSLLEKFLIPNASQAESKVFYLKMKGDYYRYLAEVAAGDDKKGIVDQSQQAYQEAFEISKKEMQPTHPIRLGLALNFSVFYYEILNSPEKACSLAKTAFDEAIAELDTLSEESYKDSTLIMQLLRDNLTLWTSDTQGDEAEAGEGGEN
Mcl-1 Bim block – disrupts Bim peptide binding to human Mcl-1; Bead-based flow cytometry, Bim peptide-Mcl-1 binding; actives 0.1% (n = 190,000); inhibition, % at 10 µM; in the data active means inhibition above about 40%;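 further: 0% = no compound tracer wells and 100% = peptide blocker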
eIF4E 4G PPI – inhibitors of eIF4E and eIF4G interaction in translation initiation | AID 782 | TR-FRET eIF4E-eIF4GI(517-606) binding, 2 h | actives 0.37% (n = 220,000) | P63073+Q04637 | inhibition, % at 21.7 µM;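 active means inhibition above about 30%, limit read from the data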;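 further: 0% = full FRET control wells and 100% = background wells lacking eIF4GI fragment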
Starred values were filed as active, the others as inactive; . = no result given; [ ] = dose if it differs, or a comment.

SMILES	Mcl1-Bid inh	Pf gametocyte	Mcl1 Noxa PPI	14-3-3 Bad inh	Mcl-1 Bim block	eIF4E 4G PPI
Cc1nc2ccc(NC(=O)N3CCCCC3)cc2nc1C	-11	.	-4	-6	-4	0
C/C(=N/NC(=O)c1ccc2c(c1)OCO2)c1ccc(NC(=O)C(F)(F)F)cc1	31	2	-58	86*	0	6
CCN1C(=O)/C(=C2/Sc3ccc(OC)cc3N2C)SC1=Nc1cccc(O)c1	65*	-12	70*	18	1	-58
CCC(=O)c1ccc(N2CCN(C(=O)c3ccccc3)CC2)c(F)c1	-8	-14	0	0	1	1
CCOC(=O)CSc1nc(C2CC2)cc(-c2ccc(Cl)cc2)c1C#N	97*	.	3	6	-4	0
O=C(CSc1n[nH]c(=O)[nH]c1=O)Nc1ccc2c(c1)C(=O)c1ccccc1C2=O	61*	-22	101*	46	.	18
CSc1c(C#N)c(N)nc2sc(C(=O)c3ccc(Cl)c(Cl)c3)c(N)c12	52*	.	21	40	.	-5
CCc1ccccc1N(CC(=O)N1CCCCCC1)S(C)(=O)=O	.	-1	.	.	.	.
CCN(CCCNC(=O)CCCOc1cc(=O)n(C)c2ccccc12)Cc1ccccc1	14	-4	30	6	-1	1
CCCCn1c(NCc2ccc3c(c2)OCO3)nc2ccccc21	-8	.	66*	1	0	-2
CC(O)CNc1ccc(-c2nn(C)c(=O)c3ccccc23)cc1[N+](=O)[O-] (configuration not stated)	-21	-5	23	-6	1	0
COc1ccc(C(c2c(O)ccc3ccccc23)N2CCOCC2)c(OC)c1 (configuration not stated)	49	13	79*	-7	-5	12
CCCN(C(=O)c1cc2c(s1)CCC2)c1c(N)n(Cc2ccccc2)c(=O)[nH]c1=O	-24	12	62*	12	.	21
COCC(O)CSc1nc(C)[nH]c1[N+](=O)[O-] (configuration not stated)	87*	.	26	-11	0	6
CCC1Oc2ccccc2N(CC(=O)NCCCN2CCCCC2CC)C1=O (configuration not stated)	15	-22	23	-4	-3	0
O=[N+]([O-])c1cc(Cl)ccc1Oc1ccc(-c2nnco2)cc1	-35	.	7	-2	-3	2
Cc1ccc(N=C2NC(=O)/C(=C\c3cccs3)S2)cc1C	-13	9	26	1	-4	-7
CC(=O)NC1=NN(C(C)=O)C2(S1)C(=O)N(C(C)=O)c1ccc(C)cc12 (configuration not stated)	-23	-1	2	1	-3	-4
CCn1ccc(-c2ccccc2)c(C#N)c1=O	-14	-3	11	-2	0	2
NC1CCCCC1N=Cc1c(O)n(CCc2ccc(F)cc2)c(=O)[nH]c1=O (configuration not stated)	.	.	.	.	2	.
COc1ccc(C2=NN(c3ccccc3)C(=O)/C2=C\c2ccc(O)c(OC)c2)cc1	-31	10	52*	7	3	2
COc1cccc(/C=C/C(=O)OCC(=O)Nc2cccc(S(=O)(=O)N(C)C)c2)c1	-30	-4	17	95*	0	-1
COc1ccc(OCCC(=O)OCC(=O)NCCc2ccccc2)cc1	-33	.	13	-5	0	6
O=C(CNCc1ccccc1)NC1C2CC3CC(C2)CC1C3 (configuration not stated)	.	-13	.	.	.	.
Nc1nc2c(s1)COc1ccccc1-2	-40	-16	-32	-7	-6	-2
SMILES	Mcl1-Bid inh	Pf gametocyte	Mcl1 Noxa PPI	14-3-3 Bad inh	Mcl-1 Bim block	eIF4E 4G PPI
O=C1[C@H]2[C@@H](C(=O)N1c1cccc3ccccc13)C1(C(=O)c3ccccc3C1=O)N1CCC[C@@H]21	-26	-7	64*	9	-6	3
CCN(CC)C(=O)N1CCN(C)CC1	59*	.	-34	-1	-1	2
Cc1ccc(OCc2ccc(C(=O)Nc3nc4ccccc4n3C)o2)c([N+](=O)[O-])c1	-6	-6	22	-22	-7	-2
Cc1ccc2nc(SC(C)C(=O)NC3CCCc4ccccc43)[nH]c2c1 (configuration not stated)	84*	-15	11	-5	-4	4
COc1cccc(CN2CCCC(CNC(=O)c3ccc(F)cc3)C2)c1OC (configuration not stated)	-10	11	4	0	-3	-3
O=C(NC(=S)Nc1cc(-c2nc3ccccc3[nH]2)ccc1Cl)c1ccc2c(c1)OCO2	59*	.	1	53	-8	2

Bioassay records (PubChem)
